In PubChem BioAssay (NCI):
About 83,000 compounds went through this panel and 20% of them were active in at least one assay; those are over-represented in the sample as a whole.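 Each cell line was grown in a 96-well plate and treated with one concentration of compound for 48 hours. Values below 10 were considered active.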 Unmarked numbers belong to inactive results. Activity calls are given as the source filed them.

Legend:
Assay in all cases: NCI-60 one-dose screen, 48 h (100 = growth as untreated, 0 = no growth, -100 = all killed)
Conditions in all cases: 10 µM unless noted
DU-145 prostate = tested on: DU-145 prostate
K-562 leukemia = tested on: K-562 leukemia
MALME-3M melanoma = tested on: MALME-3M melanoma
MDA-MB-231 breast = tested on: MDA-MB-231 breast
RXF 393 renal = tested on: RXF 393 renal
SF-268 CNS = tested on: SF-268 CNS
SF-295 CNS = tested on: SF-295 CNS
SF-539 CNS = tested on: SF-539 CNS
UACC-257 melanoma = tested on: UACC-257 melanoma
M14 melanoma = tested on: M14 melanoma
HCT-15 colon = tested on: HCT-15 colon
HT29 colon = tested on: HT29 colon
SNB-75 CNS = tested on: SNB-75 CNS
SNB-19 CNS = tested on: SNB-19 CNS
U251 CNS = tested on: U251 CNS
PC-3 prostate = tested on: PC-3 prostate
SK-MEL-5 melanoma = tested on: SK-MEL-5 melanoma
UACC-62 melanoma = tested on: UACC-62 melanoma
LOX IMVI melanoma = tested on: LOX IMVI melanoma
SK-MEL-28 melanoma = tested on: SK-MEL-28 melanoma

SMILES | growth (DU-145 prostate) | growth (K-562 leukemia) | growth (MALME-3M melanoma) | growth (MDA-MB-231 breast) | growth (RXF 393 renal) | growth (SF-268 CNS) | growth (SF-295 CNS) | growth (SF-539 CNS) | growth (UACC-257 melanoma) | growth (M14 melanoma) | growth (HCT-15 colon) | growth (HT29 colon) | growth (SNB-75 CNS) | growth (SNB-19 CNS) | growth (U251 CNS) | growth (PC-3 prostate) [%] | growth (SK-MEL-5 melanoma) | growth (UACC-62 melanoma) | growth (LOX IMVI melanoma) | growth (SK-MEL-28 melanoma)
N#Cc1c(N2CCNCC2)nc2sc3cc(Cl)c(Cl)cc3n2c1=N | 122% | 77.4% | 119% | 84.1% | 19.1% | 117% | 113% | 86.1% | 124% | 106% | 122% | 98.7% | 62.2% | 98.5% | 107% | 94.2 | 89.9% | 82.6% | 93.5% | 120%
Cc1cc(NCCCCNc2ccnc3cc(Cl)ccc23)nc(Nc2ccc(C(=O)N3CCCCC3)cc2)n1 | 21.8% | -46.2% (active) | -76.3% (active) | -41.1% (active) | -74.4% (active) | -38.3% (active) | -60.3% (active) | -79.6% (active) | -67.5% (active) | -85% (active) | -31.6% (active) | -25.4% (active) | -73.4% (active) | 25.1% | -36.3% (active) | 12.2 | -96.5% (active) | -57.8% (active) | -78.3% (active) | -76.5% (active)
CCc1c2c(nc3ccc(OC(=O)NCc4ccc(B5OC(C)(C)C(C)(C)O5)cc4)cc13)-c1cc3c(c(=O)n1C2)COC(=O)[C@]3(O)CC | 3.45% (active) | 10.8% | -44.1% (active) | 13% | -61.9% (active) | -5.02% (active) | -0.543% (active) | -47.1% (active) | -44.5% (active) | -16.1% (active) | 10.4% | 25.2% | -22.1% (active) | 1.93% (active) | -33.3% (active) | 14.7 | -87.4% (active) | -80.5% (active) | -71.6% (active) | 3.27% (active)
CCCCCCCCCCCCCCCCCCOc1ccc(CC(=O)OCC[N+]2(C)CCCC2)cc1 | 106% | 92.2% | 117% | 111% | 101% | 104% | 90.6% | 99.7% | 107% | 97.9% | 97.8% | 98.6% | 106% | 90.8% | 85.8% | 99.9 | 103% | 96.2% | 42.5% | 106%
O=c1ccn2nc3ccccc3c2[nH]1 | 128% | 98.5% | 86.7% | 91.3% | 123% | 110% | 118% | 95.9% | 130% | 98.6% | 91.7% | 96.1% | 85.2% | 95.5% | 96.4% | 88 | 96% | 92.5% | 96.3% | 182%
O=C1CCc2c(sc3[nH]c(=S)n(-c4ccc(OC(F)(F)F)cc4)c(=O)c23)C1 | 81.2% | 18% | 68% | 61.4% | 37.3% | 25.6% | 17.2% | 19% | 85.9% | 59.6% | 40.4% | 104% | 27.4% | 17.1% | 21.6% | 16.1 | 22.6% | 10.8% | 20.6% | 43.2%
CCN(CCNc1ccc(C)c2sc3ccccc3c(=O)c12)CC(C)(C)O | 95.7% | -34.5% (active) | 89.1% | 78% | 74.7% | 83.3% | -17.6% (active) | 78.9% | 95.9% | 73.2% | 28.8% | 39.2% | 73.7% | 78% | 49.7% | 71.4 | 75.9% | 53.6% | 54.4% | 79.6%
CC(CN1CCCCC1)C(=O)c1ccccc1 (stereo not given) | 104% | 101% | 107% | 99.7% | 112% | 99.9% | 101% | 92.1% | 103% | 98.3% | 107% | 101% | 101% | 101% | 101% | 95.4 | 102% | 104% | 98.3% | 106%
